Results published in PubChem BioAssay (NCATS).
Results filed as inconclusive are left out. Active and inactive are the calls of the source. Calls follow the shape of the dose curve; as a rule, active = well fitted inhibition curve with a large enough effect; inconclusive = small, poorly fitted or top-dose-only effect; inactive = flat fitted curve, though single readings scatter.

Experiments:
[1] = qHTS profiling for inhibitors of Plasmodium falciparum proliferation (AID 504749);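 as to activity, negative = inhibition: 0% = DMSO vehicle and full inhibition = artemisinin control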; as to all read-outs here: nearly all actives have a fitted effect of over 60% in size; settings: P. falciparum in erythrocytes, SYBR Green DNA, 72 h; for activity, negative = inhibition: at 28.7 µM (top of the series)
Summary of the method: (§1)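 Infected RBCs, 0.3% parasitemia/2.5% Hct final; cpd 72 h, 37 C, 5% CO2; lysis buffer with saponin/triton/SYBR Green I, o/n RT dark; FI 485/535; norm. to artemisinin (0.29 uM) and DMSO.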

3D7 = assay: as above; settings: P. falciparum in erythrocytes, SYBR Green DNA, 72 h; series mostly up to 28.7 µM
Summary of the method: as §1

AS120 = assay: as above; settings: P. falciparum in erythrocytes, SYBR Green DNA, 72 h; series mostly up to 28.7 µM
Summary of the method: as §1

ATS189 = assay: as above; settings: P. falciparum in erythrocytes, SYBR Green DNA, 72 h; series mostly up to 28.7 µM
Summary of the method: as §1

C2A = assay: as above; settings: P. falciparum in erythrocytes, SYBR Green DNA, 72 h; series mostly up to 28.7 µM
Summary of the method: as §1

CP185 = assay: as above; settings: P. falciparum in erythrocytes, SYBR Green DNA, 72 h; series mostly up to 28.7 µM
Summary of the method: as §1

CP191 = assay: as above; settings: P. falciparum in erythrocytes, SYBR Green DNA, 72 h; series mostly up to 28.7 µM
Summary of the method: as §1

CP192 = assay: as above; settings: P. falciparum in erythrocytes, SYBR Green DNA, 72 h; series mostly up to 28.7 µM
Summary of the method: as §1

CP194 = assay: as above; settings: P. falciparum in erythrocytes, SYBR Green DNA, 72 h; series mostly up to 28.7 µM
Summary of the method: as §1

CP201 = assay: as above; settings: P. falciparum in erythrocytes, SYBR Green DNA, 72 h; series mostly up to 28.7 µM
Summary of the method: as §1

CP203 = assay: as above; settings: P. falciparum in erythrocytes, SYBR Green DNA, 72 h; series mostly up to 28.7 µM
Summary of the method: as §1

CP211 = assay: as above; settings: P. falciparum in erythrocytes, SYBR Green DNA, 72 h; series mostly up to 28.7 µM
Summary of the method: as §1

CP217 = assay: as above; settings: P. falciparum in erythrocytes, SYBR Green DNA, 72 h; series mostly up to 28.7 µM
Summary of the method: as §1

CP238 = assay: as above; settings: P. falciparum in erythrocytes, SYBR Green DNA, 72 h; series mostly up to 28.7 µM
Summary of the method: as §1

CP247 = assay: as above; settings: P. falciparum in erythrocytes, SYBR Green DNA, 72 h; series mostly up to 28.7 µM
Summary of the method: as §1

AA1029 = assay: as above; settings: P. falciparum in erythrocytes, SYBR Green DNA, 72 h; series mostly up to 28.7 µM
Summary of the method: as §1

ATS95 = assay: as above; settings: P. falciparum in erythrocytes, SYBR Green DNA, 72 h; series mostly up to 28.7 µM
Summary of the method: as §1

CP215 = assay: as above; settings: P. falciparum in erythrocytes, SYBR Green DNA, 72 h; series mostly up to 28.7 µM
Summary of the method: as §1

CP237 = assay: as above; settings: P. falciparum in erythrocytes, SYBR Green DNA, 72 h; series mostly up to 28.7 µM
Summary of the method: as §1

7G8 = assay: as above; settings: P. falciparum in erythrocytes, SYBR Green DNA, 72 h; series mostly up to 28.7 µM
Summary of the method: as §1
Potency is read from the fitted curve at half-maximal effect.

COc1ccc2c(=O)c(C)c(-c3ccccc3)oc2c1CN(C)C
inactive: activity, negative = inhibition ([1]; parasite line A) -2.15% | activity, negative = inhibition ([1]; parasite line B) -7.38% | Potency (3D7) | Potency (AS120) | Potency (ATS189) | Potency (C2A) | Potency (CP185) | Potency (CP191) | Potency (CP192) | Potency (CP194) | Potency (CP201) | Potency (CP203) | Potency (CP211) | Potency (CP217) | Potency (CP238) | Potency (CP247)

NC(=O)[C@@H]1CCCN1C(=O)[C@H](Cc1cnc[nH]1)NC(=O)[C@@H]1CCC(=O)N1
inactive: activity, negative = inhibition ([1]; parasite line A) 0.117% | activity, negative = inhibition ([1]; parasite line B) 4.94% | Potency (3D7) | Potency (AA1029) | Potency (AS120) | Potency (ATS189) | Potency (ATS95) | Potency (C2A) | Potency (CP185) | Potency (CP191) | Potency (CP192) | Potency (CP194) | Potency (CP201) | Potency (CP203) | Potency (CP211) | Potency (CP215) | Potency (CP217) | Potency (CP237) | Potency (CP238) | Potency (CP247)

OC1OC[C@@H](O)[C@H](O)[C@@H]1O (stereo partly specified)
inactive: activity, negative = inhibition ([1]; parasite line A) -2.48% | Potency (3D7) | Potency (7G8) | Potency (AA1029) | Potency (AS120) | Potency (ATS189) | Potency (ATS95) | Potency (C2A) | Potency (CP185) | Potency (CP191) | Potency (CP192) | Potency (CP194) | Potency (CP201) | Potency (CP203) | Potency (CP211) | Potency (CP215) | Potency (CP217) | Potency (CP237) | Potency (CP238) | Potency (CP247)

CCCCCCCCCC(=O)NO
inactive: activity, negative = inhibition ([1]; parasite line A) -20% | activity, negative = inhibition ([1]; parasite line B) -16.7% | Potency (3D7) | Potency (AA1029) | Potency (AS120) | Potency (ATS189) | Potency (ATS95) | Potency (C2A) | Potency (CP185) | Potency (CP192) | Potency (CP194) | Potency (CP201) | Potency (CP203) | Potency (CP211) | Potency (CP215) | Potency (CP217) | Potency (CP237) | Potency (CP238) | Potency (CP247)

CC(C)(C)CC(C)(C)c1ccc(OCCO)cc1
inactive: activity, negative = inhibition ([1]; parasite line A) -21% | activity, negative = inhibition ([1]; parasite line B) -13.8% | Potency (3D7) | Potency (AA1029) | Potency (AS120) | Potency (ATS189) | Potency (ATS95) | Potency (C2A) | Potency (CP185) | Potency (CP191) | Potency (CP192) | Potency (CP194) | Potency (CP201) | Potency (CP203) | Potency (CP211) | Potency (CP215) | Potency (CP217) | Potency (CP237) | Potency (CP238) | Potency (CP247)

CCOc1cc(-c2nccc3cc(OC)c(OC)cc23)cc(OCC)c1OCC
active: Potency ([1]; parasite line A) 8.91 µM | Potency ([1]; parasite line B) 11.2 µM | Potency (7G8) 11.2 µM | Potency (CP191) 11.2 µM
inactive: Potency (C2A) | Potency (CP238)

C=CCCCCCCCCC(=O)OC
inactive: activity, negative = inhibition ([1]; parasite line A) -4.4% | activity, negative = inhibition ([1]; parasite line B) 10.1% | Potency (3D7) | Potency (AA1029) | Potency (AS120) | Potency (ATS189) | Potency (ATS95) | Potency (C2A) | Potency (CP185) | Potency (CP191) | Potency (CP192) | Potency (CP194) | Potency (CP201) | Potency (CP203) | Potency (CP211) | Potency (CP215) | Potency (CP217) | Potency (CP237) | Potency (CP238) | Potency (CP247)

O=C(O)CCC/C=C\C[C@@H]1[C@@H](/C=C/[C@@H](O)COc2cccc(Cl)c2)[C@H](O)C[C@@H]1O
inactive: activity, negative = inhibition ([1]; parasite line A) 11.9% | activity, negative = inhibition ([1]; parasite line B) -6.6% | Potency (3D7) | Potency (AA1029) | Potency (AS120) | Potency (ATS189) | Potency (ATS95) | Potency (C2A) | Potency (CP185) | Potency (CP191) | Potency (CP192) | Potency (CP194) | Potency (CP201) | Potency (CP203) | Potency (CP211) | Potency (CP215) | Potency (CP217) | Potency (CP237) | Potency (CP238) | Potency (CP247)
